Hit rate of the full screen: of about 2,300 compounds, about 330 (14%) showed activity.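 How the source made its calls: active = median modified Z-score above 1.96; inactive = 1.96 or below.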 A selection follows.
The molecules below were run on HepG2 Srxn1-GFP reporter cells (+30 nM CDDO-Me) (assay: Srxn1-GFP intensity median modified Z-score relative to plate median; higher = stronger NRF2 / oxidative stress reporter activation, active = hit call of the paper). Conditions: 10 µM; exposure time: 24h.
Procedure, shortened: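 In 96-well plates holding 20,000 HepG2 Srxn1-GFP BAC reporter cells per well, compound at 10 μM and an NRF2 activator at 30 nM were added together for 24 h, with DMSO at ≤0.1%, across three replicate plates. After fixation in formaldehyde and Hoechst staining, confocal images were analysed cell by cell for cytoplasmic GFP, and images containing under 100 cells were excluded. Values are replicate medians of the per-plate modified Z-score of GFP intensity, scaled by 1.4826 × median absolute deviation.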

SMILES	Srxn1-GFP intensity median modified Z-score
O=C(O)[C@H](O)[C@@H](O)[C@H](O)[C@H](O)CO [euspeclibcmpd2450]	0.571 (inactive)
COc1[nH]c(=N)nc2c1ncn2C1OC(CO)C(O)C1O (stereo not given) [euspeclibcmpd1835]	-0.349 (inactive)
CC(O)CN(CCN(CC(C)O)CC(C)O)CC(C)O (stereo not given) [euspeclibcmpd990]	-0.227 (inactive)
COc1cc(C(=O)O)cc(OC)c1O [euspeclibcmpd1648]	0.178 (inactive)
C[C@]12CCC(=O)CC1=CCC1C2[C@@H](O)C[C@@]2(C)C1CC[C@]2(O)C(=O)CO (stereo not given in full) [euspeclibcmpd5]	-0.578 (inactive)
O=C(OCc1cc([N+](=O)[O-])cc2c1OCOC2)C12CC3CC(CC(Br)(C3)C1)C2	1.38 (inactive)
CC1=C2CC(=O)C=C[C@]2(C)C2C(C1)C1CC[C@](O)(C(=O)COC(=O)CCC(=O)O)[C@@]1(C)C[C@@H]2O (stereo not given in full) [euspeclibcmpd2224]	-0.845 (inactive)
CCCCCC(=O)Cc1cc(O)cc(O)c1C(=O)Oc1cc(CC(=O)CCCCC)c(C(=O)O)c(OC)c1 [euspeclibcmpd1619]	-0.366 (inactive)
CCOc1cc(CC(=O)N[C@@H](CC(C)C)c2ccccc2N2CCCCC2)ccc1C(=O)O [euspeclibcmpd908]	0.187 (inactive)
Cc1nc2n(c(=O)c1CCN1CCC(c3noc4cc(F)ccc34)CC1)CCCC2 [euspeclibcmpd909]	0.484 (inactive)
COc1ccc2c(c1)c(CC(=O)OC/C=C/Cl)c(C)n2C(=O)c1ccc(Cl)cc1	0.367 (inactive)
N=c1[nH]c(=S)c2ncn(C3O[C@H](CO)[C@@H](O)[C@H]3O)c2[nH]1 (stereo partly drawn) [euspeclibcmpd1778]	41.1 (active)
CC(=O)C1CCC2C3CC=C4CC(=O)CC[C@]4(C)C3CC[C@]12C (stereo not given in full) [euspeclibcmpd251]	2.27 (active)
CC(C)=CCCC(C)C1CC[C@@]2(C)C3=C(CC[C@]12C)C1(C)CC[C@H](O)C(C)(C)C1CC3 (stereo not given in full) [euspeclibcmpd2336]	0.013 (inactive)
O=c1cc(-c2ccccc2)oc2cc(O)ccc12 [euspeclibcmpd1489]	-0.269 (inactive)
N[C@@H]1[C@@H](O)[C@H](O)[C@@H](CO)O[C@H]1O [euspeclibcmpd140]	0.0216 (inactive)
CC(C)=CCC/C(C)=C/CC/C(C)=C/CC/C(C)=C/CC/C(C)=C/CC/C(C)=C/CC/C(C)=C/CC/C(C)=C/CC/C(C)=C/CO [euspeclibcmpd1640]	-0.00439 (inactive)
CCCCCC(CC(O)=NO)C(=O)NC(C(=O)N1CCCC1CO)C(C)C (stereo not given) [euspeclibcmpd1993]	11.7 (active)
COc1cc(C(=O)O)cc(OC)c1O	1.18 (inactive)
N=c1ccn([C@H]2CC[C@@H](CO)O2)c(=O)[nH]1 [euspeclibcmpd485]	-0.378 (inactive)
CC(=O)O[C@H]1C[C@@H](OC(C)=O)C(C)(C)C2CC(=O)[C@]3(C)C(CC[C@@]4(C)C(C(=O)O)OC(=O)C5OC543)[C@]21C (stereo not given in full) [euspeclibcmpd1389]	-0.386 (inactive)
CC1=C(C(=O)O)N2C(=O)C(=NC(=O)C(N)C3CC=CCC3)C2SC1 (stereo not given) [euspeclibcmpd49]	-0.299 (inactive)
CC(=O)O[C@@H]1C[C@@]2(C)C(CC[C@@H]2C(C)=O)C2CC=C3CC(=O)CC[C@]3(C)C21 (stereo not given in full) [euspeclibcmpd1433]	0.0291 (inactive)
CC1(C)NC(=O)N(c2ccc([N+](=O)[O-])c(C(F)(F)F)c2)C1=O [euspeclibcmpd654]	0.519 (inactive)
CC1CCC2[C@@]3(C)C=CC(=O)C(C)(C)C3CC3OC(=O)C(=O)C1[C@]32C (stereo partly drawn) [euspeclibcmpd1535]	9.38 (active)
CN1C(CC(=O)c2ccccc2)CCCC1CC(O)c1ccccc1 (stereo not given) [euspeclibcmpd1050]	-0.349 (inactive)
CC/C=C\C/C=C\C/C=C\C/C=C\C/C=C\CCCC(=O)OCC [euspeclibcmpd997]	0.696 (inactive)
COc1ccc2c(c1)OCC(Cc1ccc(O)c(OC)c1)C2=O (stereo not given) [euspeclibcmpd1837]	0.677 (inactive)

SMILES	Srxn1-GFP intensity median modified Z-score
CC(C)=CCc1c(O)cc2oc(C)cc(=O)c2c1O [euspeclibcmpd1412]	1.94 (inactive)
CCN(CC)CCNC(=O)c1cc(Cl)c(N)cc1OC [euspeclibcmpd197]	86.5 (active)
Cc1cc[nH]c(=NS(=O)(=O)c2ccc(N)cc2)n1 [euspeclibcmpd275]	-0.506 (inactive)
COc1c2ccoc2nc2c(OC)c(OCC(O)C(C)(C)O)ccc12 (stereo not given) [euspeclibcmpd1658]	26 (active)
CC1(C)CC[C@]2(C(=O)O)CC[C@]3(C)C(=CCC4[C@@]5(C)CC[C@@H](O)C(C)(C)C5CC[C@]43C)C2C1 (stereo not given in full) [euspeclibcmpd1603]	4.09 (active)
O=C(O)C1CC([C@H]2CCCCN2)CN2CCCCC12 (stereo not given in full) [euspeclibcmpd1560]	0.315 (inactive)
NC(=O)C1CCCN1C(=O)C(Cc1c[nH]cn1)NC(O)c1ccc(O)[nH]1 (stereo not given) [euspeclibcmpd919]	0.145 (inactive)
CNC[C@@H](O)c1ccc(O)c(O)c1 [euspeclibcmpd110]	-0.782 (inactive)
N=c1[nH]cnc2[nH]cnc12 [euspeclibcmpd349]	-0.183 (inactive)
CC(C)(CO)C(=O)C(O)NCCC(=O)NCCSSCCNC(=O)CCNC(=O)C(O)C(C)(C)CO (stereo not given) [euspeclibcmpd1231]	-0.621 (inactive)
CCCCc1c(O)n(-c2ccc(O)cc2)n(-c2ccccc2)c1=O [euspeclibcmpd223]	13.1 (active)
CC(=O)Oc1cccc(C)c1 [euspeclibcmpd1228]	-0.455 (inactive)
COc1cccc(-c2cc(=O)c3ccc(OC)cc3o2)c1 [euspeclibcmpd2098]	1.56 (inactive)
CC(C)(Oc1ccc(C(=O)c2ccc(Cl)cc2)cc1)C(=O)O [euspeclibcmpd2188]	-0.278 (inactive)
O=C(O)c1ccccc1Nc1ccccc1 [euspeclibcmpd1737]	-0.16 (inactive)
CC1(C)S[C@@H]2[C@H](N3C(=O)C(c4ccccc4)NC3(C)C)C(=O)N2C1C(=O)O (stereo not given in full) [euspeclibcmpd2360]	-0.502 (inactive)
NC(C(=O)C(O)C(O)CO)C(O)O (stereo not drawn) [euspeclibcmpd1661]	-0.409 (inactive)
CCCCCCCCCCC[C@@H](C[C@H]1OC(=O)C1CCCCCC)OC(=O)C(CC(C)C)NC=O (stereo not given in full) [euspeclibcmpd681]	-0.557 (inactive)
COc1cc(C)c(C(=O)O)c(O)c1 [euspeclibcmpd2356]	-0.209 (inactive)
C[C@@H]1CC[C@H]2[C@@H](C)C(O)O[C@@H]3O[C@]4(C)CC[C@@H]1[C@]32OO4 (stereo not given in full) [euspeclibcmpd1251]	3.33 (active)
CC(=O)OC1CCC2(C)C(=CCC3C2CCC2(C)C(C(=O)O)CCC32)C1 (stereo not given)	0.226 (inactive)
[Cl][Ca][Cl] [euspeclibcmpd2470]	1.27 (inactive)
C#C[C@]1(O)CCC2C3CCc4cc(OC)ccc4C3CC[C@@]21C (stereo not given in full) [euspeclibcmpd184]	0.203 (inactive)
NCCCC(N)C(=O)O (stereo not given) [euspeclibcmpd2233]	-0.13 (inactive)
CC(=O)Nc1ccc(S(=O)(=O)Nc2ccc(C)cc2)cc1	0.323 (inactive)
CC(CS)C(=O)N1CCCC1C(=O)O (stereo not given) [euspeclibcmpd337]	-0.273 (inactive)
O=C(O)CCCCCCCCCCCCC1C=CCC1 (stereo not drawn) [euspeclibcmpd1516]	10.6 (active)

— the supplement of paper PMC10498489
